Screening data from PubChem.
In the library only some 3.1% were active in any assay of this set; here they are far more common.
FadD28 binding = inhibitors of Mycobacterium tuberculosis FadD28 bisubstrate binding. inhibition, % at 12.5 µM. FadD28 bisubstrate probe binding, fluorescence polarization. 360,000 tested, 0.22% active; in the data active means inhibition above about 8.5%, passing the limit was not always enough
SARS 3CLpro inh = SARS-CoV 3CLpro protease inhibition; P0C6X7; recombinant SARS-CoV 3CLpro, quenched FRET peptide cleavage; inhibition, % at 6 µM; 290,000 tested, 0.14% active; AID 1706; in the data active means inhibition above about 12%
FBA Mtb inh = inhibitors of M. tuberculosis fructose-bisphosphate aldolase | P9WQA3 | purified M. tuberculosis FBA, fluorescence read-out | inhibition, % at 1 µM | 360,000 tested, 2.3% active | AID 588726; in the data active means inhibition above about 27%;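 further: 0% = vehicle and 100% = reference inhibitor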
Target sequence (P9WQA3 whole entry, looked up): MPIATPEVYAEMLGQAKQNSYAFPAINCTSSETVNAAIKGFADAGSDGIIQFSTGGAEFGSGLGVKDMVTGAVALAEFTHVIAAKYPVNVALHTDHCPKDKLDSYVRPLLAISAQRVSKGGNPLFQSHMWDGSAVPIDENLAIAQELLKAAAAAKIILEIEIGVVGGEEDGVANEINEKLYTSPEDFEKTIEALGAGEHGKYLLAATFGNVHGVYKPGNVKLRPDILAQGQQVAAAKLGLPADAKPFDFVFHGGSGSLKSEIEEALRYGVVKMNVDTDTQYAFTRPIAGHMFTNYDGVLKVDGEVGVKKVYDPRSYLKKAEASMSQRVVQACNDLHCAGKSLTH
GDH-TPI inh = inhibits GDH-TPI coupling enzymes, artifact for Mtb FBA screen; GDH-TPI coupled enzyme counterscreen, NADH absorbance; inhibition, % at 4.8 µM; 360,000 tested, 1.2% active; in the data active means inhibition above about 30%;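 further: 0% = DMSO wells and 100% = wells lacking the enzyme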
BioA inh = blocks M. tuberculosis BioA enzyme activity; 360,000 tested, 0.096% active; inhibition, % at 9.99 µM; AID 602481; purified M. tuberculosis BioA enzyme, plate reader; in the data active means inhibition above about 40%
* marks the source's active call; other numbers are inactive results; / = not tested or not shown; + = active, no number.

SMILES | FadD28 binding | SARS 3CLpro inh | FBA Mtb inh | GDH-TPI inh | BioA inh
Cc1cc(N(CCCl)CCCl)ccc1C=NNC(=O)c1cccnc1 | 3.6 | / | 2.8 | 50.9* | 20.4
CCCNC(=O)Nc1ccc2c(c1)OC[C@@H](C)N(C(=O)C1CC1)C[C@H](C)[C@@H](OC)CN(C)C2=O | / | / | / | / | -3.3
C[C@@H]1CN([C@H](C)CO)C(=O)c2cc(NC(=O)c3ccccc3)ccc2O[C@@H](C)CCCCO[C@@H]1CN(C)C(=O)CCC(F)(F)F | / | / | / | / | 0.7
CCOC(=O)CNC(=O)N1Cc2cc(-c3ccc(OC)cc3)ccc2-n2nncc2C1 | -5.2 | / | 124.5* | / | -2.7
CC=Cc1ccc2n(c1=O)C[C@@H]1[C@@H](CO)[C@H](C(=O)N3CCOCC3)N(Cc3ccccc3OC)[C@H]21 (mixture of isomers) | / | / | / | / | -1.4
COc1cccc(-n2c(-c3ccco3)nc3nc4ccccc4nc32)c1 | -0.7 | 2.6 | 7.1 | 10.4 | /
O=C(N/N=C/c1ccncc1)c1cccs1 | -2.8 | -0.4 | -2.3 | 5.0 | 4.7
Cc1ccc(C(=O)c2c3ccccc3[n+]([O-])n2CCC(=O)O)cc1 | -1.8 | / | -1.6 | 7.6 | 1.3
Cn1cc(/C=N/Nc2ccccc2)c2ccccc21 | -3.0 | 3.1 | -3.5 | -5.4 | /
COCCN(C[C@H]1[C@H](c2ccccc2)[C@@H](CO)N1C(C)=O)C(=O)c1ccncc1 | / | / | / | / | -0.1
COc1ccc(S(=O)(=O)Nc2ccc3c(c2)C(=O)N([C@@H](C)CO)C[C@@H](C)[C@@H](CN(C)C(=O)NC2CCCCC2)O3)cc1 | / | / | / | / | 0.3
O=C(COc1ccc2cc(-c3ccccc3)c(=O)oc2c1)NCC1CCC(C(=O)O)CC1 (configuration not stated) | 0.0 | 2.2 | + | 49.0* | 1.2
CC1(C)NC(=O)N(CC(O)COc2ccc(-c3ccccc3)cc2)C1=O (configuration not stated) | -2.1 | -6.0 | -1.2 | 2.5 | -0.8
O=c1cc2oc3cc(O)c(O)cc3c(-c3ccccc3O)c-2cc1O | 80.9* | 0.5 | -7.2 | -4.4 | /
O=C1N/C(=N\S(=O)(=O)c2ccccc2)S/C1=C\c1cc([N+](=O)[O-])ccc1O | 19.5* | 4.1 | -17.5 | 10.3 | -1.5
NS(=O)(=O)c1ccc(N2N=C(c3ccccc3)CC2c2ccccc2Br)cc1 (configuration not stated) | -1.9 | / | + | 20.8 | 0.7
O=C(CSc1nc2ccccc2c(=O)[nH]1)Nc1ccc(N2CCOCC2)cc1 | -1.5 | -2.7 | 2.6 | -8.4 | 0.6
CC1(C)Cc2c(c(N3CCOCC3)nc3sc(-c4ccc(C(=O)O)o4)c(N)c23)CO1 | 0.3 | 1.1 | 68.6* | 36.9* | 2.0
Nc1nccnc1C(=O)OCC(=O)c1ccc[nH]1 | -0.7 | / | 164.9* | 11.7 | 0.2
COC(=O)c1ccc(COc2ccc(/C=N/Nc3cccc(C(=O)O)c3)cc2)cc1 | 11.3* | 1.8 | 1.6 | 7.6 | /
O=C(CN1C(=O)c2ccccc2C1=O)NC1CCS(=O)(=O)C1 (configuration not stated) | -1.5 | / | -1.2 | 8.4 | 0.3
O=C(COc1ccc2c3c(c(=O)oc2c1)CCC3)NCC(O)c1ccccc1 (configuration not stated) | -3.4 | -6.0 | 3.5 | 2.2 | -2.6
O=C(COc1ccc2c(-c3ccccc3)cc(=O)oc2c1)NCC1CCC(C(=O)O)CC1 (configuration not stated) | -3.2 | -0.9 | -1.4 | 18.6 | 0.1
O=C(Cc1ccc(Br)cc1)c1ccc(O)cc1O | 0.0 | 7.5 | -3.6 | 41.0* | -1.2
COc1ccc(C(=O)N/C(=C\c2cn(C)c3ccccc23)C(=O)N2CCN(C)CC2)cc1 | 0.4 | -4.0 | -0.7 | 42.8* | -2.5
SMILES | FadD28 binding | SARS 3CLpro inh | FBA Mtb inh | GDH-TPI inh | BioA inh
COc1cccc(S(=O)(=O)N(C)C[C@H]2Oc3ncc(-c4cccc(C(=O)N(C)C)c4)cc3C(=O)N([C@@H](C)CO)C[C@H]2C)c1 | / | / | / | / | -0.9
O=c1[nH]c(-c2ccccc2)cnc1-c1ccccc1 | -2.5 | / | 7.8 | -3.7 | -1.9
CCC1CCC(C(=O)NNC(=O)c2cc(-c3ccco3)[nH]n2)CC1 (configuration not stated) | 11.4* | 4.1 | -0.2 | 8.2 | /
O=C(O)CN1C(=O)S/C(=C\c2cccnc2)C1=O | -1.5 | 4.1 | 1.6 | 12.7 | /
CCCC(=O)Nc1cccc(-c2cn3cccnc3n2)c1 | -1.4 | 5.0 | 189.2* | 30.5 | /
C[C@H]1CN([C@@H](C)CO)C(=O)c2cc(/C=C/c3ccccc3)cnc2O[C@H]1CN(C)C(=O)c1ccc(F)cc1 | / | / | / | / | -0.7
CCOC(=O)c1nc2sc3c(c2c(=O)n1C(C)C(=O)OCC)CCCC3 (configuration not stated) | -0.9 | 4.4 | 134.5* | 11.0 | 1.8
CCCn1c(NC(=O)c2cccc(S(=O)(=O)N3CCCC3)c2)nc2ccccc21 | -1.5 | 3.9 | -3.0 | 34.9* | -1.6
O=c1cc(CN2CCN(S(=O)(=O)c3cccc(Cl)c3)CC2)c2ccc(O)cc2o1 | -0.6 | / | 118.2* | 0.6 | 2.2
COc1ccc2[nH]c3c(c2c1)CCn1c-3nc2ccccc2c1=O | -3.0 | -6.1 | 16.5 | 58.9* | 0.0
O=C(C[C@H]1CC[C@H]2[C@@H](COC[C@@H](O)CN2C(=O)c2cccnc2)O1)Nc1ccc(-c2ccccc2)cc1 | / | / | / | / | -2.7
CC1(C)CC(=O)C2=C(C1)Nc1ccccc1NC2c1cccnc1 (configuration not stated) | 0.1 | / | 1.6 | 37.3* | -0.3
CCc1cc(=O)oc2c(CN3CCN(C)CC3)c(O)c(Cl)cc12 | 0.0 | -4.8 | + | 44.4* | -3.2
O=C(CCC1CCCC1)N1CCN(C(=O)c2ccco2)CC1 | -4.3 | 10.1 | 134.7* | 9.2 | 1.3
CN(C)CC(=O)N1[C@@H]2Cn3c(cccc3=O)[C@H]1[C@@H](C(=O)NCc1ccccc1)[C@@H]2CO | / | / | / | / | -0.6
COc1ccc(N2C(=O)NC(=O)/C(=C\c3ccc([N+](=O)[O-])s3)C2=O)cc1 | 35.6* | 2.0 | 4.0 | 3.5 | /
Nc1ncc(Br)cc1Br | -1.3 | -4.0 | 0.9 | 7.8 | /
CCN(CC)S(=O)(=O)c1cccc(-c2cn3cccnc3n2)c1 | -2.1 | -0.6 | 180.7* | 24.7 | -1.0
C[C@H]1CN([C@@H](C)CO)C(=O)c2c(c3ccccc3n2C)-c2ccccc2CO[C@H]1CN(C)Cc1ccc(C(=O)O)cc1 | / | / | / | / | 0.9
O=C(O)COc1ccccc1C=NNC(=O)c1ccc(NS(=O)(=O)c2cccs2)cc1 | / | / | -1.0 | 22.0 | -0.1
CCOc1cc(/C=C2/SC(=O)N(CC(=O)N3CCc4ccccc4C3)C2=O)ccc1OCC(=O)O | -4.5 | 4.3 | -2.5 | 33.8* | 5.3
Cc1cccc(N=NC(=S)NNc2cccc(C)c2)c1 | -2.5 | / | + | 5.3 | /
O=S(=O)(c1cccs1)N1CCCCN2[C@@H](CO)[C@H](c3ccc(Br)cc3)[C@@H]2C1 | / | / | / | / | -1.3
CC(C)NC(=O)Nc1ccc2c(c1)C(=O)N([C@H](C)CO)C[C@@H](C)[C@H](CN(C)S(=O)(=O)c1cccs1)O2 | / | / | / | / | 7.2
C[C@@H]1CN([C@@H](C)CO)C(=O)c2cccc(NC(=O)Nc3ccc(F)cc3)c2O[C@H]1CN(C)CC1CC1 | / | / | / | / | 0.6
O=c1cc(-c2ccco2)nc(-c2cccs2)o1 | -0.8 | -0.8 | 4.8 | 16.4 | 1.3
CCOC(=O)CC1(C)c2nc(NC(C)=O)sc2Cc2sc(NC(C)=O)nc21 | 1.0 | / | 160.8* | / | /
